17 molecules from PubChem BioAssay (EPA / NIEHS) can be followed below.

Inconclusive results are not listed. Activity calls are given as the source filed them. Rule for the calls: active = hit-call score of the fitted dose curve at least 0.9, where 1 is the maximum; inconclusive = response in the unintended direction; inactive = score below 0.9.

Sequence of Bile acid receptor (Homo sapiens) (Q96RI1 whole entry, looked up, the tested form may be a part): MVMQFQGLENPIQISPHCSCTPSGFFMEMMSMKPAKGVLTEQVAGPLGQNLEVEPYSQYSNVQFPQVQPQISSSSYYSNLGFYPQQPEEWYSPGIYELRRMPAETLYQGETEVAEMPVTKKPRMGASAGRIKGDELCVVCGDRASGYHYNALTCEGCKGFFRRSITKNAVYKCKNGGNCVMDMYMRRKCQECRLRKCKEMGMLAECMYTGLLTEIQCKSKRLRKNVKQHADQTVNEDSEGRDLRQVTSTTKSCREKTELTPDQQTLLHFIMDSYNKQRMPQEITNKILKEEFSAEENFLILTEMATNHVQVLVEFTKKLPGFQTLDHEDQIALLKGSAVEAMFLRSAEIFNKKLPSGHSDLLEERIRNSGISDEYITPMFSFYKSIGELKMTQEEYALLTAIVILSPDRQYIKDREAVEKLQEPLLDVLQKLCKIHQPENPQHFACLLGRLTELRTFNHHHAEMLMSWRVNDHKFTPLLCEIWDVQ

This experiment concerns the target Bile acid receptor (Homo sapiens) (UniProt Q96RI1). In words: OT_FXR_FXRSRC1_1440: Odyssey Thera (OT) 24-hour HEK293T Protein-Complementation Assay for Farnesoid X receptor/SRC-1 Co-activator (AID 2283384). How it is done:
OT_FXR_FXRSRC1_1440 is a cell-based assay that uses HEK293T, a human kidney cell line, with measurements taken at 24 hours after chemical dosing in a 384-well plate.OT_FXR_FXRSRC1_1440 is one of one assay component(s) measured or calculated from the OT_FXR_FXRSRC1_1440 assay. It is designed to make measurements of protein fragment complementation, a form of binding reporter, as detected with fluorescence intensity signals by Protein-fragment Complementation technology.Data from the assay component OT_FXR_FXRSRC1_1440 was analyzed into 1 assay endpoint. This assay endpoint, OT_FXR_FXRSRC1_1440, was analyzed in the positive analysis fitting direction relative to DMSO as the negative control and baseline of activity. Using a type of binding reporter, measures of receptor for gain-of-signal activity can be used to understand the binding at the pathway-level as they relate to the gene NR1H4. Furthermore, this assay endpoint can be referred to as a primary readout, because the performed assay has only produced 1 assay endpoint. To generalize the intended target to other relatable targets, this assay endpoint is annotated to the nuclear receptor intended target family, where the subfamily is non-steroidal.
Protein-fragment complementation assay, or PCA, is a method for the identification and quantification of protein-protein interactions. In the PCA, the proteins of interest ("bait" and "prey") are each covalently linked to fragments of a third protein (e.g. DHFR, which acts as a "reporter"). Interaction between the bait and the prey proteins brings the fragments of the reporter protein in close proximity to allow them to form a functional reporter protein whose activity can be measured.
By AC50 is commonly meant the concentration at which the activity in the assay is half-maximal. With `Cc1[nH]nc2c1N=C(c1ccccc1Cl)c1cc([N+](=O)[O-])ccc1N2`, the AC50 was 0.279 µM (active).

For `CN(Cc1cnc2nc(N)nc(N)c2n1)c1ccc(C(=O)N[C@@H](CCC(=O)O)C(=O)O)cc1`, the molecule was called inactive.

In the case of `COc1cc([N+](=O)[O-])ccc1N`, the AC50 was 28 µM (active).

As to `C=CC(C)(CCC=C(C)C)OC(C)=O` (configuration not stated), the molecule was classed as inactive.

On to `CCCCCCc1ccc(N)cc1`, for which the half-maximal activity concentration (AC50) is 6.61 µM (active).

On to `Cc1cc(C(C)(C)C)c(O)c(C(C)(C)C)c1`, for which the AC50 was 11.4 µM (active).

For `OCC(CO)(CBr)CBr`, the call was inactive.

With `CCCCc1oc2ccccc2c1C(=O)c1cc(I)c(OCCN(CC)CC)c(I)c1`, the AC50 was 8.87 µM (active).

Turning to `O=S(=O)(O)c1ccccc1`, the call was inactive.

For `CCCCCCC(C)(C)C(=O)O`, the result was inactive.

With `CCCCC=O`, the molecule was classed as inactive.

Turning to `Cc1cc(C(=C2C=CC(=Nc3ccc(S(=O)(=O)O)cc3)C=C2)c2ccc(Nc3ccc(S(=O)(=O)O)cc3)cc2)cc(S(=O)(=O)O)c1N`, the result was inactive.

On to `CCCCCCCCCC=CCC1CC(=O)OC1=O` (configuration not stated), for which the molecule was called inactive.

Consider `O=C(CCCN1CCC(O)(c2ccc(Cl)cc2)CC1)c1ccc(F)cc1`, for which the result was inactive.

As for `CCCCCCCCCCCCOC(=O)c1cc(O)c(O)c(O)c1`, the outcome was inactive.

Consider `CCCCCC(C)OC(=O)COc1ccc(Cl)c2cccnc12` (configuration not stated), for which the AC50 is 22.7 µM (active).

For the molecule `NCc1cccc(CN)c1`, the call was inactive.
